Common to all, as to test: NCI-60 one-dose screen, 48 h (100 = growth as untreated, 0 = no growth, -100 = all killed)
Holding throughout (conditions): 10 µM unless noted

The subject of assay [1] is T-47D breast.
For assay [2], the system named is MDA-MB-435 melanoma.
For assay [3], the system named is SW-620 colon.
Assay [4] relates to MCF7 breast.
Assay [5] has as its system HCT-116 colon.
Assay [6] deals with HCC-2998 colon.
In assay [7] the test system is KM12 colon.
For assay [8], the system named is BT-549 breast.

This is part of a sample that, as a whole, favours compounds with a hit. Of some 83,000 tested, about 20% had one in any assay.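 How to read the values: 0–100, growth inhibition (40 = 60% inhibited); 0, no net growth; -100 to 0, cell death (-40 = 40% of starting cells died; -100 = all dead).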 A number with no mark means an inactive call. Calls of active or inactive are those of the source. The calls were made as follows: active = growth percent below 10; inactive = the rest.

On to `CCOC(=O)CNC(=O)Sc1ccc(C(C)(C)C)cc1`, for which the growth in assay [1] was 88.4%; in assay [2], 88.3%; in assay [3], 108%; in assay [4] it was 99.3%; in assay [5] it was 98.6%; in assay [6], 110%. In addition, the growth in assay [7] was 102%.

As to `CC(=O)C[n+]1ccc(C)cc1Sc1ccccc1C`, the growth in assay [1] was 82.2%; in assay [8] it was 90%; in assay [3], 100%; in assay [4], 90.3%; in assay [5] it was 92.9%; in assay [6], 108%. The growth in assay [7] is 94.1%.

Take `NC(=O)N1CCOCC1`: the growth was 97.4% in assay [1]; 116% in assay [2]; 112% in assay [3]; 93% in assay [4]; 106% in assay [5]; 112% in assay [6]. Further, the growth in assay [7] was 108%.

On to `COc1ccc(/C=N/NC(=O)COCC(=O)N/N=C/c2ccc(OC)cc2)cc1`, for which the growth in assay [1] was 104%; in assay [8] it was 118%; in assay [3], 108%; in assay [4] it was 95.9%; in assay [6], 111%; in assay [7], 107%.

On to `CCCCNc1ccc(-c2ccc(NCCCC)cc2)cc1`, for which the growth was 45.9% in assay [1]; 31.1% in assay [8]; 78.6% in assay [3]; 34.3% in assay [4]; 55.3% in assay [5]; 94.7% in assay [6]. For the same compound, in assay [7], the growth was 56.9%.

For the compound `CC(C)c1ccccc1NC(=O)N1CCC(C(C)C)CC1`, the growth in assay [1] is 111%; in assay [8] it was 103%; in assay [3] it was 107%; in assay [4], 97.5%; in assay [5] it was 108%; in assay [6], 109%. Also, the growth in assay [7] was 113%.

Take `Nc1nnc2cc(F)ccc2n1`: the growth in assay [1] was 96%; in assay [8], 81.5%; in assay [3] it was 94.1%; in assay [4], 96.3%; in assay [5], 91.9%; in assay [6], 103%. The growth in assay [7] is 103%.

For the compound `c1ccc2[nH]c(Cc3nc4ccccc4[nH]3)nc2c1`, the growth in assay [1] was 89.3%; in assay [2], 101%; in assay [3] it was 105%; in assay [4], 84.9%; in assay [5], 89.8%; in assay [6] it was 108%. In addition, the growth in assay [7] is 97.6%.

As to `Cc1nc(O)cc(=O)[nH]1`, the growth in assay [1] is 113%; in assay [2], 126%; in assay [3] it was 109%; in assay [4], 101%; in assay [5] it was 113%; in assay [6], 110%. Besides, the growth in assay [7] is 110%.

`Cc1nc(C)c(C(=O)O)cc1C(=O)O`: the growth was 122% in assay [1]; 110% in assay [2]; 109% in assay [3]; 109% in assay [4]; 111% in assay [5]; 101% in assay [6]. The growth in assay [7] is 117%.

As to `Cc1ccc(S(=O)(=O)CCCl)cc1`, the growth in assay [1] is 106%; in assay [2] it was 117%; in assay [3], 110%; in assay [4], 100%; in assay [5] it was 118%; in assay [6] it was 104%. For the same compound, the growth in assay [7] was 111%.

With `O=C(O)CCCCCNC(=O)OCc1ccccc1`, the growth is 97.6% in assay [1]; 99.8% in assay [2]; 95.2% in assay [3]; 93.6% in assay [4]; 92.9% in assay [5]; 105% in assay [6]. Also, in assay [7], the growth is 101%.

`Nc1cc2ccccc2c(O)c1O`: the growth is -0.96% (active) in assay [1]; -81.1% (active) in assay [2]; -33.6% (active) in assay [3]; -43.2% (active) in assay [4]; -66.9% (active) in assay [5]; 62.3% in assay [7].

For the compound `Clc1ccc(/C=C/c2ccccn2)cc1`, the growth in assay [1] was 44.1%; in assay [2], 105%; in assay [3], 84.2%; in assay [4], 25.9%; in assay [5], 81.6%; in assay [6] it was 111%. For the same compound, in assay [7], the growth was 89.8%.

`O=C1C=C[C@H](O)[C@@]2(CO)O[C@@H]12`: the growth in assay [1] is 94.2%; in assay [2], 77%; in assay [3] it was 13.9%; in assay [4], 42.9%; in assay [5] it was 19.9%; in assay [6], 104%. In assay [7], the growth is 98.4%.

On to `CN=S(=O)(OCCCCCOS(=O)(=NC)c1ccc(C)cc1)c1ccc(C)cc1` (configuration not stated), for which the growth is 88.5% in assay [1]; 91.9% in assay [2]; 84.9% in assay [3]; 87.6% in assay [4]; 75.2% in assay [5]; 91.5% in assay [6]. The growth in assay [7] is 98.2%.

`Oc1cccnc1CN1CCCC1`: the growth in assay [1] was 95.2%; in assay [2], 107%; in assay [3] it was 105%; in assay [4] it was 93.9%; in assay [5] it was 116%; in assay [7] it was 113%.

Take `N#Cc1ccc2nc[nH]c2c1`: the growth is 107% in assay [1]; 109% in assay [2]; 104% in assay [3]; 96.8% in assay [4]; 105% in assay [5]; 98.5% in assay [7].

With `COC1=C(OC)C(=O)C(SC/C=C(\C)CCCC(C)CCCC(C)CCCC(C)C)=CC1=O` (configuration not stated), the growth in assay [1] was 12.5%; in assay [2], 18.5%; in assay [3], 18.7%; in assay [4], 4.9% (active); in assay [5] it was 9.93% (active); in assay [6], -4.48% (active). Moreover, in assay [7], the growth was 11.6%.

With `O=C(NC1CCCCC1)c1ccc(Cl)cc1`, the growth is 85.1% in assay [1]; 105% in assay [2]; 103% in assay [3]; 104% in assay [4]; 106% in assay [5]; 106% in assay [6]. The growth in assay [7] is 102%.

Turning to `C=C1CC2(OC1=O)C(=O)N(C)c1ccc(I)cc12` (configuration not stated), the growth in assay [1] is -82.6% (active); in assay [2] it was -64.8% (active); in assay [3], -76.3% (active); in assay [4], -66.8% (active); in assay [5], -92.6% (active); in assay [7], 2.99% (active).
